Assay results from the supplement of paper PMC6555819.

Experiments:
Test in all cases: PBM binding z-score (relative to random genomic background probes); higher = stronger binding; sequences stand for … in GC…GCGATTGACAGCGTAGAATGAAGG
[1] = test system: FXR:RXRa (NR concentration 270 nM, RXRa partner concentration 90 nM)
Method in brief: (§1)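 Probes were double-stranded and carried 34-nt variable regions with direct-repeat seeds, single-nucleotide variants, half-site ablations and random human genomic background sequences, printed on custom Agilent 4×180K protein-binding microarrays. Arrays were incubated 1 h with ligand-free nuclear receptor dimers in PBS pH 7.4, 2% milk, 0.02% Triton X-100, 1 mM DTT, 0.2 mg/mL BSA and 0.4 mg/ml salmon testes DNA. Antibodies against each partner (one per run) detected binding, and scanned fluorescence was regression-normalized. Binding z-scores use the random background probes as reference.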

[2] = test system: LXRa:RXRa (NR concentration 270 nM, RXRa partner concentration 90 nM)
Method in brief: as §1

[3] = test system: LXRa homodimer (NR concentration 270 nM)
Method in brief: as §1

[4] = test system: LXRb:RXRa (NR concentration 270 nM, RXRa partner concentration 90 nM)
Method in brief: as §1

[5] = test system: LXRb homodimer (NR concentration 270 nM)
Method in brief: as §1

[6] = test system: PPARa:RXRa (NR concentration 270 nM, RXRa partner concentration 90 nM)
Method in brief: as §1

[7] = test system: PPARg:RXRa (NR concentration 180 nM, RXRa partner concentration 90 nM)
Method in brief: as §1

[8] = test system: PPARg:RXRa 270nM:90nM, anti-RXR (NR concentration 270 nM, RXRa partner concentration 90 nM)
Method in brief: as §1

[9] = test system: PPARg:RXRa 30nM:10nM, anti-RXR (NR concentration 30 nM, RXRa partner concentration 10 nM)
Method in brief: as §1

[10] = test system: PPARg:RXRa 90nM:30nM, anti-RXR (NR concentration 90 nM, RXRa partner concentration 30 nM)
Method in brief: as §1

[11] = test system: PPARg:RXRa DBDmut IVT, anti-RXR (DBD mutation: RXRa K156A/R161A, NR concentration 270 nM, RXRa partner concentration 90 nM)
Method in brief: as §1

[12] = test system: PPARg:RXRa IVT, anti-PPARg (NR concentration 270 nM, RXRa partner concentration 90 nM)
Method in brief: as §1

[13] = test system: PPARg DBDmut:RXRa IVT, anti-PPARg (DBD mutation: PPARg1 K132A/R137A, NR concentration 270 nM, RXRa partner concentration 90 nM)
Method in brief: as §1

[14] = test system: PPARg DBDmut IVT, anti-PPARg (DBD mutation: PPARg1 K132A/R137A, NR concentration 270 nM)
Method in brief: as §1

[15] = test system: PPARg homodimer (NR concentration 180 nM)
Method in brief: as §1

[16] = test system: PXR:RXRa (NR concentration 270 nM, RXRa partner concentration 90 nM)
Method in brief: as §1

[17] = test system: PXR homodimer (NR concentration 270 nM)
Method in brief: as §1

[18] = test system: RARa:RXR (NR concentration 270 nM, RXRa partner concentration 90 nM)
Method in brief: as §1

[19] = test system: RARa homodimer (NR concentration 270 nM)
Method in brief: as §1

[20] = test system: RARb:RXRa (NR concentration 270 nM, RXRa partner concentration 90 nM)
Method in brief: as §1

Row | Sequence | PBM binding z-score [1] | PBM binding z-score [2] | PBM binding z-score [3] | PBM binding z-score [4] | PBM binding z-score [5] | PBM binding z-score [6] | PBM binding z-score [7] | PBM binding z-score [8] | PBM binding z-score [9] | PBM binding z-score [10] | PBM binding z-score [11] | PBM binding z-score [12] | PBM binding z-score [13] | PBM binding z-score [14] | PBM binding z-score [15] | PBM binding z-score [16] | PBM binding z-score [17] | PBM binding z-score [18] | PBM binding z-score [19] | PBM binding z-score [20]
1 | CGCCAAAGTTCAACTAAGGTAACGTAAAGCACGC | 5.71 | 6.43 | 4.61 | 4.35 | 2.19 | 5.16 | 4.03 | 5.02 | 1.67 | 3.91 | 0.771 | 1.55 | 0.546 | 0.253 | 3.81 | 5.66 | 5.04 | 4.28 | 2.96 | 5.16
2 | ACTATTAGTTGACTTAGGGCCACCGATACGACGC | 0.803 | 0.394 | 0.324 | 0.152 | 0.713 | 0.121 | 1.07 | 0.422 | 0.18 | 0.363 | 0.373 | 0.728 | 1.68 | 1.42 | 0.408 | 0.124 | 0.0401 | 0.753 | 0.459 | 0.755
3 | TCTTGTAGATCAAGCAGGTTAAGAATGCCTGAGT | 0.16 | 0.304 | -0.202 | 0.114 | -0.543 | 0.658 | -0.22 | 1.1 | 2.61 | 1.83 | 1.49 | 0.313 | -0.142 | 0.577 | -0.335 | 0.291 | -0.153 | 0.248 | -0.193 | 0.0521
4 | AGACCAAGGTGATCGTGAGGTCGTTGATACTAAC | 1.27 | 0.891 | 0.368 | 0.98 | -0.813 | 1.58 | 0.415 | 0.494 | 0.11 | 0.313 | 0.783 | 0.9 | -0.832 | -0.109 | 0.38 | 2.79 | 0.858 | 1.72 | -0.21 | 1.32
5 | TGAATGAGGCTAAAGATCAGGGAACGTGGCGTCG | -0.481 | -0.541 | -0.699 | -0.926 | -0.646 | 1.97 | 2.96 | 4.9 | 3.03 | 4.67 | -0.0886 | 1.02 | 0.37 | -0.283 | -0.62 | -0.523 | -0.778 | -0.214 | -0.864 | 0.177
6 | CCTACTGGGCCATCAGGTCATTCATATCAACGTT | 1.41 | 1.28 | 1.89 | 1.61 | -0.0742 | 2.72 | 2.7 | 3.47 | 1.16 | 2.86 | 4.57 | 4.74 | 0.597 | 0.12 | 1.48 | 1.73 | 1.07 | 1.96 | 0.469 | 2.01
7 | TCGAGTAGGTTACCAATGGGGCCTTCAGCTTTCT | -0.184 | 0.128 | -0.933 | -0.0136 | -1.01 | 0.918 | -0.264 | 0.957 | 0.922 | 0.958 | 3.36 | 2.22 | -0.652 | -1.23 | -0.653 | -0.289 | -1.01 | 0.0831 | -1.27 | 0.653
